TRPM1 prom inh – inhibitors of MITF-dependent TRPM1 promoter reporter, primary screen, cell-based, SK-MEL-5, single point, luciferase. SK-MEL-5 TRPM1 promoter luciferase, 24 h. inhibition, % at 12.5 µM. 0.83% of 330,000 active. AID 488899, 2010;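 active = mean inhibition across replicates of 60% or more, whatever share of single replicates reaches that level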
EBV LMP1 NFkB – EBV LMP1-driven NF-kappaB luciferase reporter inhibitors, primary screen, cell-based, luminescence, single point | LMP1-induced NF-kappaB luciferase reporter cells | 0.69% of 350,000 active | inhibition, % at 12.5 µM; in the data active = inhibition above about 41%;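 note: 0% = neutral control wells and 100% = reference inhibitor control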
TROY NFkB inh – inhibitors of TROY-driven NF-kB signaling, primary screen, Q293 LMP1-TROYcd cells, NF-kB luciferase, uHTS. 0.98% of 360,000 active. inhibition, % at 10 µM. Q293 LMP1-TROYcd NF-kB luciferase reporter, 4 h;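 active = compounds whose plate-normalised and pattern-corrected inhibition of the luciferase reporter signal at the single screening dose is 50% or more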
Shn3 3UTR inh – reduction of Shn3 3'UTR firefly luciferase signal, primary screen, Schnurri-3 inhibitor project, cell-based, Clone20 osteoblasts, set 2 | Clone20 osteoblast Shn3 3'UTR firefly luciferase, 24 h | inhibition, % at 12.5 µM | 0.52% of 360,000 active | AID 588674, 2011;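 active = mean inhibition of at least 75% with every replicate also reaching 75%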;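 note: 0% = median of neutral control wells and 100% = pilot-screen positive control compound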
HIF-2a block – HIF-2a reporter inhibitors, primary screen, luminescence, 786-0 RCC cells. 786-0 RCC cells HIF-2a reporter, luciferase luminescence, overnight. inhibition, % at 18.8 µM. 0.72% of 360,000 active. AID 624352, 2012;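 active = inhibition of the luminescence signal of 40% or more relative to plate controls, in a single-dose primary screen at 18.75 µM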
TWEAK Fn14 block – inhibitors of TWEAK-Fn14 signaling, primary screen, luciferase reporter cells, uHTS; AID 1159606, 2016; inhibition, % at 10 µM; TWEAK-stimulated Fn14 reporter cells, luciferase luminescence, 8 h; 2% of 360,000 active; in the data active = inhibition above about 50%
Active calls of the source: *; ! = a repeat was not active. Most compounds without a hit are left out; they make up all but 3.4% or so of the library.

`O=[N+]([O-])c1c(Cl)c(Cl)c(Cl)c(Cl)c1Cl` gave TRPM1 prom inh 8.7, EBV LMP1 NFkB 2.7, TROY NFkB inh -1.2, Shn3 3UTR inh 7.3, HIF-2a block 7.3 and TWEAK Fn14 block 5.0.
Screening COc1ccc(C(=O)CC(c2ccc3c(c2)OCO3)c2c(O)c3ccccc3oc2=O)cc1OC (centres undefined) returned EBV LMP1 NFkB 1.7, TROY NFkB inh -21.9, Shn3 3UTR inh -32.5, HIF-2a block -8.1 and TWEAK Fn14 block -20.5.
`Cc1[nH]nc2ccc(-c3cncc(OC[C@@H](N)Cc4c[nH]c5ccccc45)c3)cc12` gave TRPM1 prom inh 90.7*, EBV LMP1 NFkB 90.2*, TROY NFkB inh 77.2*, Shn3 3UTR inh 96.1*, HIF-2a block 74.9* and TWEAK Fn14 block 98.0*.
CCS(=O)(=O)NC(C)c1nnc2n1-c1ccc(Br)cc1C(c1ccccc1Cl)=NC2 (centres undefined) was read as TROY NFkB inh -1.4, Shn3 3UTR inh -5.6, HIF-2a block 6.2 and TWEAK Fn14 block -0.6.
CC1(C)N=C(c2ccccc2)[C@@H]2C(c3ccc([N+](=O)[O-])cc3)N21 (some centres undefined) was read as TRPM1 prom inh 2.0, EBV LMP1 NFkB 3.1, TROY NFkB inh 52.7*, Shn3 3UTR inh -3.7, HIF-2a block 16.4 and TWEAK Fn14 block 10.7.
`CN1CCN(c2ncc(C=O)s2)CC1` gave TRPM1 prom inh 4.9, EBV LMP1 NFkB -8.0, TROY NFkB inh 5.7, Shn3 3UTR inh 3.2, HIF-2a block 4.6 and TWEAK Fn14 block -7.3.
COC(=O)C1=C(c2ccc(C(C)=O)cc2)C[C@@H]2CC[C@H]1N2C(=O)NCc1ccco1 was read as TRPM1 prom inh -1.0, EBV LMP1 NFkB 3.0, TROY NFkB inh -2.3, Shn3 3UTR inh -2.9, HIF-2a block 6.7 and TWEAK Fn14 block 6.5.
COC1C(C)OC(OC2CC(C)(O)Cc3cc4c(c(O)c32)C(=O)c2c(O)cc3c(c2C4=O)OC2OC3(C)C(O)C(N(C)C)C2O)C(OC)C1(C)OC (centres undefined) was read as TRPM1 prom inh 63.8*, EBV LMP1 NFkB 84.9*, TROY NFkB inh 11.8, Shn3 3UTR inh 2.6, HIF-2a block 14.1 and TWEAK Fn14 block 14.9.
For CC(=NNC(=S)N1CC2CCC(CC2)C1)c1nccs1 the results were TRPM1 prom inh 56.8, EBV LMP1 NFkB 72.8*, TROY NFkB inh -4.3, Shn3 3UTR inh 93.0*, HIF-2a block -251.4 and TWEAK Fn14 block 17.5.
`CCc1ccc(N2C(=O)NC(=O)/C(=C/c3cccn3CCOc3ccc(C(C)CC)cc3)C2=O)cc1` (centres undefined) gave TRPM1 prom inh 4.0, EBV LMP1 NFkB -33.6, TROY NFkB inh 40.7, Shn3 3UTR inh -5.5, HIF-2a block 2.4 and TWEAK Fn14 block 64.5*.
For CC(=O)O[C@H]1CC[C@@]2(C)[C@H](C1)C(=O)C[C@H]1[C@@H]3CC[C@@H]4[C@@H](CN5C[C@@H](C)CC[C@H]5[C@@]4(C)O)[C@@H]3C[C@@H]12 the results were TRPM1 prom inh -2.5, EBV LMP1 NFkB 5.4, TROY NFkB inh 1.2, Shn3 3UTR inh 11.3, HIF-2a block 9.6 and TWEAK Fn14 block -5.3.
For CCCCn1c(N)c(C(=O)OCCOC)c2nc3ccccc3nc21 the results were TROY NFkB inh 2.8, Shn3 3UTR inh -3.3, HIF-2a block 22.2 and TWEAK Fn14 block 3.4.
`N=c1c2c(n(Cc3ccc(Cl)cc3Cl)c3c1CCC3)CCCC2` gave TRPM1 prom inh 52.8, EBV LMP1 NFkB 37.1, TROY NFkB inh 32.8, Shn3 3UTR inh 85.7*, HIF-2a block 11.2 and TWEAK Fn14 block 35.1.
Screening CC(=O)OC(C)(C)/C=C/C(=O)[C@](C)(O)[C@H]1[C@H](O)C[C@@]2(C)[C@@H]3CC=C4[C@H](C[C@H](O)C(=O)C4(C)C)[C@]3(C)C(=O)C[C@]12C returned TRPM1 prom inh 88.3*, EBV LMP1 NFkB 50.5*, TROY NFkB inh 61.8*, Shn3 3UTR inh 97.5*, HIF-2a block 79.1* and TWEAK Fn14 block 65.2*.
CC[C@@H](O)C[C@H]1CCC[C@@]2(C[C@@H]3OC(=O)/C=C/[C@@](C)(O)[C@@H](O)[C@H](C)[C@@H](O)[C@H](OC4CCC(N(C)C)C(C)O4)[C@@H](O)[C@](C)(O)CCCCC/C=C/[C@@H]4CC(C)(C)O[C@@]4(O)C[C@H](O2)[C@H]3C)O1 (some centres undefined) was read as TRPM1 prom inh 75.8*, EBV LMP1 NFkB 23.7, TROY NFkB inh 48.1, Shn3 3UTR inh 90.2*, HIF-2a block -15.2 and TWEAK Fn14 block 60.5*.
CCN1CCN(Cc2ccc(OC(F)(F)F)cc2)CC1 was read as TRPM1 prom inh -0.1, EBV LMP1 NFkB -3.2, TROY NFkB inh 9.9, Shn3 3UTR inh -13.5, HIF-2a block 6.1 and TWEAK Fn14 block -9.1.
C=C(C=O)CC1CC(O)[C@]2(C)OC3CC4OC5C[C@]6(C)O[C@]7(C)CCC8OC9C[C@]%10(C)OC%11C(C)=CC(=O)OC%11CC%10OC9C[C@@H](C)C8OC7CC6O[C@]5(C)CC5OC5C4OC3CC2O1 (some centres undefined) was read as TRPM1 prom inh 96.2*, EBV LMP1 NFkB 73.9*, TROY NFkB inh 89.1*, Shn3 3UTR inh 59.3, HIF-2a block 93.7* and TWEAK Fn14 block 108.5*.
CCCCCn1c(N)c(C(=O)NCCN2CCOCC2)c2nc3ccccc3nc21 was read as TRPM1 prom inh 2.2, EBV LMP1 NFkB 3.1, TROY NFkB inh 35.7, Shn3 3UTR inh 9.9, HIF-2a block 22.5 and TWEAK Fn14 block 17.1.
COC1=C(C)C(=O)C2=C(C1=O)C(CO)N1C(C#N)C3CC4C(C1C2N1CCOC41)N3C (centres undefined) was read as TRPM1 prom inh 75.7*, EBV LMP1 NFkB 85.6*, TROY NFkB inh 2.2, Shn3 3UTR inh -5.8, HIF-2a block 30.2 and TWEAK Fn14 block 36.7.
For NCCc1cc(O)c(O)cc1O the results were TRPM1 prom inh -0.3, EBV LMP1 NFkB 4.8, TROY NFkB inh 4.4, Shn3 3UTR inh -14.4, HIF-2a block 6.8 and TWEAK Fn14 block 56.4*!.
`C[n+]1c(-c2ccccc2)cc(-c2ccc(O)cc2)cc1-c1ccccc1` gave TRPM1 prom inh 4.0, EBV LMP1 NFkB -10.3, TROY NFkB inh 11.0, Shn3 3UTR inh 13.6, HIF-2a block 2.4 and TWEAK Fn14 block -2.3.
Screening O=C(c1cc(C(=O)NCc2ccccc2)c(=O)n(Cc2ccccc2)c1)c1cc(Br)ccc1O returned TRPM1 prom inh -6.5, EBV LMP1 NFkB 4.0, TROY NFkB inh 23.7, Shn3 3UTR inh -4.9, HIF-2a block 17.6 and TWEAK Fn14 block 51.1*.
Cc1nc(-c2cccc(CN(C)C(=O)Oc3ccc([N+](=O)[O-])cc3)c2)no1 was read as TROY NFkB inh 2.7, HIF-2a block -9.7 and TWEAK Fn14 block 0.3.
For CC(=O)OC(C)(C)/C=C/C(=O)C(C)(O)C1C(O)CC2(C)C3CC=C4C(CC(O)C(=O)C4(C)C)C3(C)C(=O)CC12C (centres undefined) the results were TRPM1 prom inh 88.4*, EBV LMP1 NFkB 11.5, TROY NFkB inh 60.6*, Shn3 3UTR inh 84.7, HIF-2a block 78.3* and TWEAK Fn14 block 63.1*.

From PubChem BioAssay
